High-throughput results: PubChem, National Center for Advancing Translational Sciences (NCATS)
DT40 TDP1 no CPT = qHTS for Inhibitors of human tyrosyl-DNA phosphodiesterase 1 (TDP1): qHTS in cells in absence of CPT; AID 686978, 2013; Potency, µM (doses to about 46.2 µM), inactives show at the top dose activity change, negative = growth inhibition, hits mostly inhibitors; hit rate 15% among 420,000; DT40 Tdp1-/- hTDP1 cells, no CPT, ATP luminescence, 48 h; further: potency means the concentration at half of the fitted maximal effect; on the % scale 0 is the no-effect control and ±100 the full control effect; nearly all actives have a fitted effect of over 55% in size
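Compound effects on proliferation are scored in DT40 Tdp1-/-;hTDP1 cells in the absence of CPT. ATP levels (CellTiter-Glo luminescence) are recorded after a ≥48 hr, 37 °C incubation.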
TDP1 cell CPT = DT40-hTDP1 cell growth loss with CPT; Potency, µM (highest dose often 46.2 µM), for the others: at the top dose activity change, negative = growth inhibition, most hits filed as inhibitors; chicken DT40 Tdp1-/-;hTDP1 cells + 20 nM CPT, ATP luminescence, 48 h; hit rate 12% among 420,000; further: potency means the concentration at half of the fitted maximal effect; on the % scale 0 is the no-effect control and ±100 the full control effect; nearly all actives have a fitted effect of over 55% in size
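Chicken DT40 Tdp1-/- cells stably complemented with human TDP1 were seeded at 400 cells/well in medium containing 20 nM camptothecin, exposed to pin-transferred compounds, and grown at 37 °C for at least 48 hr. Viability was read as ATP luminescence.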
IL1B secr inh = inhibitors of inflammasome signaling (IL-1 beta secretion). activity change, % at 57.5 µM. THP-1 LPS/ATP IL-1B secretion, AlphaLISA, 16 h; hits give low values. hit rate 4.7% among 360,000; in the data active means activity change below about -50%; inconclusive means mostly about -30% to -49%; further: on the % scale 0 is the no-effect control and ±100 the full control effect
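THP-1 cells pretreated 1 hr with compounds (up to 57.5 uM final), then stimulated with LPS (250 ng/mL final) plus ATP (1.25 mM final); secreted IL-1B measured by AlphaLISA after 16 hr, decreased signal indicating inhibition.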
ASM inhibitor = blocks human secretory acid sphingomyelinase; P17405; placental ASM, HMU-PC fluorogenic substrate, 60 min; Potency, µM (highest dose often 57.5 µM), inactives show top-dose activity change, negative = inhibition, usual class: inhibitors; hit rate 0.006% among 340,000; AID 504937; further: potency means the concentration at half of the fitted maximal effect
Target sequence (P17405 47-631 limits assumed): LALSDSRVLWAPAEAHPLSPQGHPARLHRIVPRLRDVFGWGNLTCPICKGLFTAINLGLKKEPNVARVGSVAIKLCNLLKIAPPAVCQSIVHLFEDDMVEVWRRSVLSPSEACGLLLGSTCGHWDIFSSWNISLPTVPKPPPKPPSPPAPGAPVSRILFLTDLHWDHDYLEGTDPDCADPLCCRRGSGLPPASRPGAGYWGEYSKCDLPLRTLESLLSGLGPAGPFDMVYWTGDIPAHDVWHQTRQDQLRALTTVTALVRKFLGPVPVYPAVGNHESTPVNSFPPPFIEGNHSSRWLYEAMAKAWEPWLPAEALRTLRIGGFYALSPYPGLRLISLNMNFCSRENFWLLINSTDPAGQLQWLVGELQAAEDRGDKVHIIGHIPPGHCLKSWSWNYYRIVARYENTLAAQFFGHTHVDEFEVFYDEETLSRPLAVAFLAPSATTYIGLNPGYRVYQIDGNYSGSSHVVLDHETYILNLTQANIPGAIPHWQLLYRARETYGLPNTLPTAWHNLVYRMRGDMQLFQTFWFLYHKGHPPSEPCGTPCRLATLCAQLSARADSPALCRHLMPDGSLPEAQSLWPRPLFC
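Human placenta-derived ASM preincubated with compound 10 min at room temperature, then reacted with 9 uM (final) fluorogenic HMU-PC substrate for 60 min at 37 C. Stop solution raises pH to 10; fluorescence read at Ex 386/Em 447 nm.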
TGFb SMAD3 inh = TGF-b pathway inhibition; hit rate 1.2% among 410,000; AID 588855; HepG2 CAGA-GFP TGF-b/SMAD3 reporter, GFP fluorescence, 18 h; TGF-beta stimulated, 500 pg/mL final; Potency, µM (titrated, usually from 46.1 µM), inactives show at the highest dose activity, negative = inhibition, most hits filed as inhibitors; further: potency means the concentration at half of the fitted maximal effect; on the % scale 0 is the no-effect control and ±100 the full control effect; nearly all actives have a fitted effect of over 65% in size
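Per well, imaged GFP fluorescence of HEPG2 CAGA-GFP cells gives the signal; cells get compound, then TGF-beta (500 pg/mL final), 18 h at 37 degrees C; %Activity versus -TGF-beta and +DMSO controls.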
HepG2 viability = HepG2 cytotoxicity, counter-screen for TGF-b inhibitors; AID 588856; hit rate 0.76% among 410,000; HepG2 CAGA-GFP viability, ATP luminescence, 18 h; Potency, µM (titrated, usually from 46.1 µM), without a hit: top-dose activity change, negative = cytotoxicity, hits mostly cytotoxic; further: potency means the concentration at half of the fitted maximal effect
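HepG2 CAGA-GFP cells (1000/well, DMEM with 1% FBS) received compound, then TGF-beta at 500 pg/mL final, and were incubated 18 hours at 37 degrees C. Viability was read by CellTiter-Glo luminescence. Media-only wells were set as complete cell-killing and DMSO as no toxicity.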
Active calls of the source: *; ? = inconclusive; . = no result given; [ ] = remark or other dose. Rows were chosen to be rich in hits. Some 19% of all compounds tested hit in one or more screens of this group. Unless noted, the call rests on the fitted dose curve; in most records, active means well fitted curve in the direction sought with a large enough effect; inconclusive means small, poorly fitted or top-dose-only effect, or another doubt; inactive means no such curve, though single readings can be large; an effect the other way counts as inactive or inconclusive.

SMILES	DT40 TDP1 no CPT	TDP1 cell CPT	IL1B secr inh	ASM inhibitor	TGFb SMAD3 inh	HepG2 viability
CC12CCC(C(=O)N(CSC(=S)N/N=C\c3ccccc3O)C1=O)C2(C)C (stereo unspecified)	14.6µM*	?	98.7	-12.7%	-24.1%	-25.6%
Cc1ccccc1C(=O)Nc1ccc2nc3n(c(=O)c2c1)CCCC3	-18.4%	-14.4%	?	-2.5%	-0.1%	-1.4%
Cn1c(N)c(N=Nc2ccc(S(N)(=O)=O)cc2)c(=O)n(C)c1=O	5.4%	10.7%	-16.1	-10.2%	9.1%	6.8%
COc1cc2c(cc1OC)C1=NC(=O)CN1C(SCc1ccccc1C)=N2	10.3µM*	10.3µM*	-4.5	131.7%	-4.1%	-0.7%
Cc1ccc(-c2nn3c(C)nnc3c3ccccc23)cc1S(=O)(=O)NC(C)c1ccccc1 (stereo unspecified)	18.4µM*	?	-2.8	-21.6%	?	-29.9%
CC(C)COc1nc2c(c(=O)n(C)c(=O)n2C)n1C	-10.6%	-5.3%	5.1	7.0%	9.3%	-15.5%
Cc1ccc(-c2nnn3c2nc(NCc2ccc4c(c2)OCO4)c2ccccc23)cc1	?	?	.	.	-39.2%	9.1%
Nc1ncncc1-c1ccccc1Cl	?	2.6%	-5.0	2.5%	5.5%	4.3%
C=CC[C@@H](Cc1ccc(F)cc1)C(=O)OC[C@@H]1CCCN1C(=O)[C@@H](CC=C)CC(=O)N[C@@H](CO)Cc1ccccc1	18.4µM*	?	-10.2	-6.2%	?	-17.1%
CCNCC(=O)N1c2ccccc2CCc2ccc(NC(C)=O)cc21	-7.8%	-12.2%	1.5	4.4%	-5.5%	-9.5%
Cc1ccc2[nH]c(=O)c3cc(C(=O)N(C)c4ccc(Br)cc4)sc3c2c1	3.26µM*	3.66µM*	.	.	-3.3%	-20.4%
CCC(C)(C)C1CCC2(CC1)NC(=O)N(CC(=O)N(C)CCOc1ccc(Cl)cc1)C2=O (stereo unspecified)	23.1µM*	?	18.5	-2.7%	-1.1%	2.4%
CCOc1ccc(/C=C/C(=O)Nc2sc3c(c2C(=O)OC)CCC3)cc1	-8.2%	-6.2%	.	.	-1.3%	-13.9%
CC(=O)N1CCN(c2ccc(NC(=O)c3ccc(C(C)(C)C)cc3)cc2)CC1	25.9µM*	?	-95.0*	-5.5%	-19.8%	-49.4%
CN(C)CC(C)(C)CNC(=O)c1cnn(-c2nccc(-c3ccc4c(c3)OCO4)n2)c1-c1ccco1	?	-19.9%[9.04 µM]	.	.	.	.
COc1cc(NC(=O)CN2C(=O)COc3ccc(S(=O)(=O)NC4CCCC4)cc32)cc(OC)c1	-19.0%	-2.5%	.	.	-23.0%	-8.2%
Cc1ccc(S(=O)(=O)Nc2ccc3c(c2)CC(=O)N([C@H](C)CO)C[C@H](C)[C@H](CN(C)Cc2ccc4c(c2)OCO4)O3)cc1	18.4µM*	20.6µM*	49.9	-3.2%	?	-50.3%
Cc1c(C(=O)NCC2COc3ccccc3O2)oc2ccc(S(=O)(=O)N3CC(C)CC(C)C3)cc12 (stereo unspecified)	12.6µM*	18.4µM*	-15.2	-0.4%	-22.8%	-29.7%
Cc1n[nH]c(C)c1CN(C)C(=O)C1CCC(=O)N(CC2CCCCC2)C1 (stereo unspecified)	4.7%	-13.0%	-2.7	4.2%	1.1%	-67.8%
C#CCOc1c(Cl)cc(/C=C2/C(=O)ON=C2C)cc1OCC	?	?	10.7	-2.0%	-0.5%	1.2%
CCOC(=O)CNS(=O)(=O)c1cc(-c2n[nH]c(=O)c3ccccc23)ccc1C	-15.0%	?	.	1.2%	-29.8%	-21.4%
CCN(c1cccc(C)c1)S(=O)(=O)c1ccc2[nH]cc(C(=O)NCCCOC)c(=O)c2c1	?	-25.1%	.	.	?	-31.0%
COCC(C)N=C1NN=C(c2cc(C)n(Cc3ccccc3Cl)c2C)CS1 (stereo unspecified)	11.6µM*	13µM*	?	0.2%	?	-25.2%
